Screens: PubChem BioAssay, several laboratories
Anthrax LF inh2: inhibitors of Bacillus anthracis lethal factor protease | hit rate 0.12% among 360,000 | AID 588501 | multiplex microsphere protease cleavage assay, LF | inhibition, % at 10 µM; in the data active means inhibition above about 30%; inconclusive means no clear call, values can overlap the other calls
Target sequence (P15917 whole entry, looked up): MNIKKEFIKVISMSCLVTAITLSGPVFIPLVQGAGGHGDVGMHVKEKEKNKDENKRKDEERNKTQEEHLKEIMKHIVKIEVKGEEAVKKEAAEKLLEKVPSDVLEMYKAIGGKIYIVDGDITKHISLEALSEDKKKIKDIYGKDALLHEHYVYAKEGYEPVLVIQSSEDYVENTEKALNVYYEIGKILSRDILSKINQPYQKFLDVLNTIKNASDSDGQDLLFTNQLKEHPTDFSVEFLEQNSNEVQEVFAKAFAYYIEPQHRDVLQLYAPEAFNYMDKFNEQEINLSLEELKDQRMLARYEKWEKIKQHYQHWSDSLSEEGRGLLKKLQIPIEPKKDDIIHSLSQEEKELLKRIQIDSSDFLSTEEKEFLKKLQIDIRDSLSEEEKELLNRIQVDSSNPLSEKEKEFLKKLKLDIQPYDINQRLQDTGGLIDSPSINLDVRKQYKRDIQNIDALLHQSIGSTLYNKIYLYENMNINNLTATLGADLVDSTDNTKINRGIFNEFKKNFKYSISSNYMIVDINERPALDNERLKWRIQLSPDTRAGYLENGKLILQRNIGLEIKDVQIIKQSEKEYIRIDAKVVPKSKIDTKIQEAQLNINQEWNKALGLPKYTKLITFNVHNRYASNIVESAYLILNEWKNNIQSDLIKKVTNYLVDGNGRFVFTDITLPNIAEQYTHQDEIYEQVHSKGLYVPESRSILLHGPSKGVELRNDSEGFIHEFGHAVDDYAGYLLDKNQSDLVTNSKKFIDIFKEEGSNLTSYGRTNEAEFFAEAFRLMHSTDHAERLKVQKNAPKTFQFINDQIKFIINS
MazEF act: activators of E. coli MazEF toxin-antitoxin RNase; AID 504720; FAM/BHQ RNA-DNA oligo cleavage fluorescence, 5 h; hit rate 0.32% among 350,000; P0AE70; activation, % at 20 µM; in the data active means activation above about 50%
BoNT-F LC inh: inhibitors of Botulinum neurotoxin F light chain protease. Multiplex microsphere protease cleavage assay, flow cytometry. inhibition, % at 10 µM. hit rate 0.22% among 360,000; in the data active means inhibition above about 35%, passing the limit was not always enough; inconclusive means no clear call, values can overlap the other calls
Autofluor counter: counter-screen for toxin protease inhibitors: compound fluorescence; compound autofluorescence counterscreen, microsphere flow cytometry; active compounds read high; fluorescence intensity (no concentration beside the values); hit rate 3.1% among 360,000; in the data active means fluorescence intensity above about 16000; inconclusive means no clear call, values can overlap the other calls
BoNT A protease: inhibitors of Botulinum neurotoxin A light chain protease. multiplex microsphere protease substrate cleavage, flow cytometry. inhibition, % at 10 µM. hit rate 0.17% among 360,000; in the data active means inhibition above about 30%; inconclusive means no clear call, values can overlap the other calls
BoNT-A LC CP1: BoNT/A light chain protease inhibition; inhibition, % at 10 µM; hit rate 3% among 720; multiplex microsphere protease assay, flow cytometry; shares compounds with BoNT-F LC inh; in the data active means inhibition above about 32%
BoNT-F LC CP1: BoNT/F light chain protease inhibition. shares compounds with BoNT-F LC inh. multiplex microsphere protease cleavage assay, flow cytometry. inhibition, % at 10 µM. 720 tested, under 10 active. AID 602140
Anthrax LF CP1: inhibitors of Bacillus anthracis lethal factor protease. shares compounds with BoNT-F LC inh. multiplex microsphere protease cleavage assay, LF. inhibition, % at 10 µM. 720 tested, under 10 active
Each line names hits and unclear results; the compound was inactive in the other large screens (follow-up assays come after a bar, where shown). A selection: hits, their analogues and other compounds. The true share with any hit is near 3.7%. Unless noted, how the calls were made is not given here.

Cc1ccc(NC(=O)Cc2ccc(Cl)cc2)nc1	Anthrax LF inh2 47, BoNT-F LC inh inconclusive, Autofluor counter inconclusive | BoNT-A LC CP1 inactive | BoNT-F LC CP1 inactive | Anthrax LF CP1 inactive
CCOC(=O)c1cc(C(=O)c2cccs2)n2ccc(C(C)=O)cc12	BoNT A protease 35 | BoNT-A LC CP1 inactive | BoNT-F LC CP1 inactive | Anthrax LF CP1 inactive
CN(Cc1cccc(Cl)c1Cl)C(=O)c1ccccc1SCC(=O)N1CCCC1	Autofluor counter inconclusive
COC(=O)[C@H](Cc1ccccc1)N(C)S(=O)(=O)c1cccc(S(=O)(=O)N(C)[C@@H](Cc2ccccc2)C(=O)OC)c1	none
COc1cc(S(=O)(=O)N(Cc2cccs2)CC2CCCO2)ccc1-n1cnnn1 (stereo not drawn)	BoNT-F LC inh 41.1, BoNT A protease inconclusive | BoNT-A LC CP1 inactive | BoNT-F LC CP1 inactive | Anthrax LF CP1 inactive
N#Cc1ccccc1NC(=O)CN1CCN(Cc2ccccc2)CC1	BoNT-F LC inh 46.1 | BoNT-A LC CP1 inactive | BoNT-F LC CP1 inactive | Anthrax LF CP1 inactive
O=C(Nc1nc(-c2ccccc2)c(-c2ccccc2)s1)c1ccc(S(=O)(=O)N2CCCC2)cc1	none | BoNT-A LC CP1 inactive | BoNT-F LC CP1 inactive | Anthrax LF CP1 inactive
COc1ccc(OC)c(Nc2nc(NCCCN(C)C)nc(N)c2[N+](=O)[O-])c1	Anthrax LF inh2 31.0, BoNT-F LC inh inconclusive | BoNT-A LC CP1 inactive | BoNT-F LC CP1 inactive | Anthrax LF CP1 inactive
COc1cccc(S(=O)(=O)NCc2ccc(C(=O)NCC3CCCO3)cc2)c1 (stereo not drawn)	BoNT-F LC inh 38 | BoNT-A LC CP1 inactive | BoNT-F LC CP1 inactive | Anthrax LF CP1 inactive
O=C1/C(=C\c2ccco2)NC(=S)N1c1ccccc1	none
O=C(CCN1C(=O)COc2ccccc21)NCc1ccco1	none
Nn1c(=O)c2ccccc2n2c(SCc3ccccc3)nnc12	none
OCCNc1nc2ccccc2n1CC(O)c1ccccc1 (stereo not drawn)	none
COCn1c(-c2ccc(OC)c(OC)c2)nc2ccccc21	none
CC1CCN(CCCCOc2ccccc2Br)CC1	BoNT-F LC inh 43 | BoNT-A LC CP1 inactive | BoNT-F LC CP1 inactive | Anthrax LF CP1 inactive
Cc1ccc(-n2cc3c(-c4cccc(Br)c4)nnc(C)c3n2)cc1	Anthrax LF inh2 inconclusive, BoNT-F LC inh 63, Autofluor counter 38801, BoNT A protease inconclusive | BoNT-A LC CP1 inactive | BoNT-F LC CP1 inactive | Anthrax LF CP1 inactive
O=C(NCS(=O)(=O)c1ccccc1)c1ccccc1	BoNT-F LC inh 36 | BoNT-A LC CP1 inactive | BoNT-F LC CP1 inactive | Anthrax LF CP1 inactive
COc1ccc(C(=O)Nc2nc(-c3ccc([N+](=O)[O-])cc3)c(-c3ccccc3)s2)cc1	Anthrax LF inh2 31 | BoNT-A LC CP1 inactive | BoNT-F LC CP1 inactive | Anthrax LF CP1 inactive
Cc1cccc(C(=O)NCCN2CCN(c3ccccc3)CC2)c1	none
Cn1c(=O)c2cc3ccccc3nc2n(C)c1=O	Anthrax LF inh2 29.5, BoNT-F LC inh inconclusive | BoNT-A LC CP1 inactive | BoNT-F LC CP1 inactive | Anthrax LF CP1 inactive
Cc1cc(C(=O)Nc2cc(C(C)(C)C)on2)c(C)o1	Anthrax LF inh2 100.0, BoNT-F LC inh inconclusive | BoNT-A LC CP1 inactive | BoNT-F LC CP1 inactive | Anthrax LF CP1 inactive
Cc1ccc(-c2cnco2)cc1	Anthrax LF inh2 30, BoNT-F LC inh inconclusive, BoNT A protease inconclusive | BoNT-A LC CP1 inactive | BoNT-F LC CP1 inactive | Anthrax LF CP1 inactive
CCN(Cc1ccccc1)C(c1cc2cc(C)ccc2[nH]c1=O)c1nnnn1CCOC (stereo not drawn)	none | BoNT-A LC CP1 inactive | BoNT-F LC CP1 inactive | Anthrax LF CP1 inactive
COc1cc(C(=O)N(C)CCOc2ccc(C)cc2)ccc1OC1CCN(C(C)=O)CC1	Anthrax LF inh2 30, BoNT-F LC inh inconclusive | BoNT-A LC CP1 inactive | BoNT-F LC CP1 inactive | Anthrax LF CP1 inactive
CN(CCCn1ccc(NC(=O)OCc2ccccc2)nc1=O)CCc1ccccn1	none
COc1cc(NC(=O)CCc2nc(-c3cccs3)no2)cc(OC)c1OC	BoNT-F LC inh 41.6 | BoNT-A LC CP1 inactive | BoNT-F LC CP1 inactive | Anthrax LF CP1 inactive
Cc1ccc(Oc2nn[nH]n2)cc1	none
COc1ccc(-n2nnnc2C(c2ccccc2OC(F)(F)F)N2CCN(C/C=C/c3ccccc3)CC2)cc1 (stereo not drawn)	none (no result: MazEF act)
COc1nsnc1N1CCOCC1	none
COc1ccc(C2CC(c3cccs3)=NN2c2nc(-c3ccccc3)cs2)cc1OC (stereo not drawn)	none | BoNT-A LC CP1 inactive | BoNT-F LC CP1 inactive | Anthrax LF CP1 inactive
OC1CN=C2CCCc3c2n(c2ccc(Cl)cc32)C1 (stereo not drawn)	Anthrax LF inh2 41.7, BoNT A protease 54.3 | BoNT-A LC CP1 inactive | BoNT-F LC CP1 inactive | Anthrax LF CP1 inactive
O=C1c2ccccc2[C@@H]2Cc3csc[n+]3[C@H]12	none (no result: MazEF act)
CCOC(=O)Cc1csc(NC(=O)NC2(C(F)(F)F)Oc3ccc(Cl)cc3O2)n1 (stereo not drawn)	none
CCOc1ccc(/C=N/NC(=O)c2nnn(-c3nonc3N)c2COc2ccc(F)cc2)cc1	BoNT-F LC inh inconclusive
COc1cccc(CNC(=O)C(CCSC)NS(=O)(=O)c2ccc3c(c2)oc(=O)n3C)c1 (stereo not drawn)	BoNT-F LC inh 37 | BoNT-A LC CP1 inactive | BoNT-F LC CP1 inactive | Anthrax LF CP1 inactive
O=C(Oc1ccc(Br)cc1C(=S)N1CCCC1)c1ccccc1Cl	none
CC1(Oc2ccc(CC#N)cc2)CCN(Cc2ccc(-n3ccnc3)cc2)C1 (stereo not drawn)	none (no result: MazEF act)
CCN(CC)C(=O)c1ccc(NC(=O)c2cccc(S(=O)(=O)N3CCN(Cc4ccccc4)CC3)c2)cc1	Autofluor counter inconclusive, BoNT A protease 57.4 | BoNT-A LC CP1 inactive | BoNT-F LC CP1 inactive | Anthrax LF CP1 inactive
O=C(OCC(=O)N1CCN(C(=O)c2ccco2)CC1)c1cc(-c2ccccc2)nc2ccccc12	Autofluor counter inconclusive
CC(C)C[C@@H]1COc2cc(N3CCC[C@H]3CO)ccc2S(=O)(=O)N1	none (no result: MazEF act)
Cc1ccnc(NC(=O)c2ccc3c(c2)OCO3)c1	none
CCc1ccc(C(=O)CN2C(=O)NC3(CCCCCC3)C2=O)cc1	BoNT-F LC inh 43 | BoNT-A LC CP1 inactive | BoNT-F LC CP1 inactive | Anthrax LF CP1 inactive
CCn1c(=O)c(C(=O)Nc2cccnc2)c(O)c2ccccc21	BoNT-F LC inh 40.5 | BoNT-A LC CP1 inactive | BoNT-F LC CP1 inactive | Anthrax LF CP1 inactive
COc1ccc(C(=O)c2c3ccc(OC)cc3[n+]([O-])n2Cc2ccc(C(N)=O)cc2)cc1	none
CCn1c(SCc2ccccc2)nnc1C1CCN(S(=O)(=O)c2ccc(OC)cc2)CC1	BoNT-F LC inh 35 | BoNT-A LC CP1 inactive | BoNT-F LC CP1 inactive | Anthrax LF CP1 inactive
Cc1ccc(C(=O)Nc2ccccc2C(=O)O)cc1S(=O)(=O)Nc1ccc(Br)cc1	none (no result: Anthrax LF inh2, BoNT-F LC inh, Autofluor counter, BoNT A protease) | BoNT-A LC CP1 inactive | BoNT-F LC CP1 inactive | Anthrax LF CP1 inactive
COc1ccccc1CNC(=O)Cc1c[nH]c2ccccc12	BoNT-F LC inh 36 | BoNT-A LC CP1 inactive | BoNT-F LC CP1 inactive | Anthrax LF CP1 inactive
COC(=O)C(Cc1ccccc1)NC(=O)c1cccc(S(=O)(=O)N(C)C)c1 (stereo not drawn)	BoNT-F LC inh 37 | BoNT-A LC CP1 inactive | BoNT-F LC CP1 inactive | Anthrax LF CP1 inactive
